Measurements as given in PubChem BioAssay AID463190 (Sanford-Burnham Center for Chemical Genomics, 2010).
Out of some 330,000 compounds screened, about 7,300 (2.2%) were called active. The entries come from a sample that favours actives as a whole. Unmarked numbers belong to inactive results.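 Rule for the calls: active = inhibition of at least 40%; inactive = the rest.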

Experiment: growth inhibitors of tim10-1 mutant yeast, primary screen, luminescence, uHTS (AID 463190);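 note: mutant grown at 25 °C; 0% = DMSO wells with yeast and 100% = wells holding no yeast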
Conditions: S. cerevisiae tim10-1 ts strain growth, BacTiter-Glo, 24 h; at 20 µM; stronger effect = higher value

Row | Structure (SMILES) | inhibition
1 | C[n+]1ccc(/C=C/c2c[nH]c3ccccc23)cc1 | 10.5%
2 | OC(COCCC12CC3CC(CC(C3)C1)C2)CN1CCCCC1 (stereo not drawn) | 4.4%
3 | C#C[C@]1(O)CC[C@H]2[C@@H]3CCC4=CC(=O)CC[C@@H]4[C@H]3CC[C@@]21CC | 12.4%
4 | Cc1[nH]c2ccccc2c1/C=C(/C#N)C(=O)NC(C)C | 20.4%
5 | O=c1ccc2c(-c3ccccc3S(=O)(=O)O)c3ccc(O)c(O)c3oc-2c1O | 38.3%
6 | COc1cccc(/C=C/C(=O)OCC(=O)N2CCN(c3ccccc3)CC2)c1 | 17.4%
7 | COc1ccc(S(=O)(=O)NCCCc2ccccc2)cc1 | 19.3%
8 | Cc1oc(C(N)=O)cc1COc1ccc(C(N)=O)cc1 | -9.15%
9 | CCOc1ccc(C(=O)NC2CCN(C(=O)Nc3ccccc3OC)CC2)cc1 | 6.63%
10 | CN1CCN(c2cc(=O)n(-c3ccc(Cl)cc3)c(=O)[nH]2)CC1 | -20.5%
11 | c1ccc(-c2nnc3n2NC(c2ccc4c(c2)OCO4)S3)cc1 (stereo not drawn) | 51.2% (active)
12 | C=CCNc1nc(C)nc(OC)n1 | 7.31%
13 | CC(C)(C)NC(=O)NC(=O)COC(=O)CCC1CCCCC1 | 40.3% (active)
14 | COc1ccc(NC(=O)CN(C)C(=O)CNC(=O)C2CCCCC2)cc1 | 3.37%
15 | CCOC(=O)c1ccccc1CN1C(=O)c2ccccc2S1(=O)=O | 43.5% (active)
16 | O=C(O)CCCC(=O)N1N=C(c2ccco2)CC1c1ccco1 (stereo not drawn) | -34.5%
17 | CN(C(=O)CC(NC(=O)c1ccccc1)(c1ccccc1)c1ccccc1)c1ccccc1 | 41.7% (active)
18 | CCc1n[nH]c(=S)n1/N=C/c1c[nH]c2ccc(Br)cc12 | 12%
19 | COc1ccc(NC(=O)c2cc3nc(-c4ccccc4)cc(C)n3n2)cc1OC | 51.1% (active)
20 | Cc1ccc(NC(=S)Nc2ncccc2C)c(C)c1 | 36.8%
21 | COc1ccc(N(CC(=O)Nc2cc(OC)ccc2OC)S(=O)(=O)c2c(C)noc2C)cc1 | 29.9%
22 | CC1CCN(CC(=O)c2c[nH]c3ccccc23)CC1 | 16%
23 | CC1=C(C(N)=O)C(c2ccc(F)cc2)n2nc(CCCO)nc2N1 (stereo not drawn) | 15.6%
24 | Cn1c(-c2sc3cc(C(F)(F)F)cnc3c2-c2ccccc2)n[nH]c1=S | 18.5%

Row | Structure (SMILES) | inhibition
25 | COC(=O)c1c(NC(=O)COc2ccc(Cl)cc2Cl)sc2c1CC(C)(C)NC2(C)C | 43.6% (active)
26 | COc1ccc(CCNc2nc(C)cc(C)n2)cc1OC | -4.02%
27 | O=C1Oc2ccccc2C(=O)/C1=C/c1ccccc1O | 62.2% (active)
28 | O=C1NC[C@@H](c2ccccc2)OC(=O)[C@H](Cc2ccc(F)cc2)CC/C=C/C[C@H]1CC(=O)N(CCO)Cc1ccccc1 | 3%
29 | Cc1ccc(C(=O)CSc2ccccc2C(=O)O)cc1 | -0.398%
30 | CSCC[C@H](NC(=O)NC1CCCC1)C(=O)O | 3.78%
31 | CCCc1nn2c(=O)cc(CSCC(=O)Nc3cccc(C)c3)nc2s1 | 5.18%
32 | Cc1cccc(N(C)C(=O)CN2C(=O)COc3ccc(S(=O)(=O)N4CCCCCC4)cc32)c1 | 25.2%
33 | COc1ccc(CCNC(=O)COC(=O)c2ccc[nH]c2=O)cc1 | 7.85%
34 | O=C(CSc1cccc2cccnc12)N/N=C/c1cccnc1 | 51.7% (active)
35 | N#CC1(C#N)C(C(=O)C23CC4CC(CC(C4)C2)C3)C12CCOCC2 (stereo not drawn) | 47.6% (active)
36 | CCOC(=O)c1cccc(NC(=O)CCOc2ccccc2)c1 | 12.6%
37 | NS(=O)(=O)c1ccc(CCNC(=S)Nc2ccc(S(N)(=O)=O)cc2)cc1 | 8.83%
38 | COc1ccccc1C(=O)NCCn1cc(SCC(=O)NCc2ccco2)c2ccccc21 | 29.1%
39 | CCOC(=O)c1c(NC(=O)C2CC=CCC2C(=O)O)sc(C)c1CC (stereo not drawn) | 15.4%
40 | O=C(O)CSCc1ccc(C(=O)O)o1 | 3.55%
41 | COc1ccc(CN2CC(C(=O)NCCc3ccc(Cl)cc3)CC2=O)cc1 (stereo not drawn) | -2.13%
42 | COc1cccc(-n2c(=S)sc3c(=O)n(-c4ccccc4OC)c(SCC4OCCO4)nc32)c1 | 4.35%
43 | C=CCOc1ccc(/C=N/n2cncn2)cc1OC | 6.25%
44 | FC(F)(F)c1ccc(CN2C[C@@H]3C(c4ccccc4)C4(c5ccccc5)CC3(C4)[C@H]2c2ccccc2)cc1 (stereo partly drawn) | 28.9%
45 | CCCCCCOc1ccc(OC(=O)c2cccnc2)cc1 | 7.23%
46 | O=C(CNC(=O)c1ccccc1)NCC(=O)OCc1ccc(Cl)cc1 | -23.2%
47 | Cc1ccc(CC(=O)Nc2ccc(OC(F)F)c(Cl)c2)cc1C | 15.6%
48 | O=C(CNC(=O)c1cccs1)N/N=C/c1cccc(Br)c1 | 22%

Row | Structure (SMILES) | inhibition
49 | Cc1ccc(SC(CC(=O)c2ccc(C(C)(C)C)cc2)C(=O)O)cc1 (stereo not drawn) | 40.7% (active)
50 | COc1ccc(/C(C)=N/NC(=O)c2ccc3nc[nH]c3c2)cc1 | 52.3% (active)
51 | CCOC(=O)Cc1csc(NC(=O)COc2ccc3c(C)cc(=O)oc3c2)n1 | 11.9%
52 | CCC(C)Cn1c(O)cc2nn(-c3nc4ccccc4s3)c(=O)c-2c1C (stereo not drawn) | 0.194%
53 | COc1ccccc1OCC(=O)O/N=C(\N)c1ccccn1 | 22.7%
54 | O=C(COC(=O)CCOc1ccccc1)Nc1cc(S(=O)(=O)N2CCCCC2)ccc1Cl | 46.3% (active)
55 | Cc1cc(Nc2ccccc2)n(CCC#N)n1 | -11.5%
56 | COCCN(C(=O)C(C)C)c1nnc(-c2ccc(C(C)(C)C)cc2)s1 | 38.1%
57 | O=C(COc1ccc(-n2cnnn2)cc1)Nc1ccccc1Cl | -7.79%
58 | CNS(=O)(=O)c1cccc(C(=O)OCCCC(=O)c2ccccc2)c1 | 3.9%
59 | COc1ccc(Cl)cc1NC(=O)[C@@H]1CCCN1C(=O)c1cccs1 | 33.9%
60 | CC1=C(C(=O)OCc2ccccc2)C(c2ccco2)n2ncnc2N1 (stereo not drawn) | 20.9%
61 | CC(C)(C)c1cnnn1-c1ccc([N+](=O)[O-])cc1 | 12%
62 | O=C(CN1CCN(c2ccc(F)cc2)CC1)Nc1cccc(C(F)(F)F)c1 | 41.1% (active)
63 | Cc1ccc(C)c(N2CCN(C(=O)CCc3nc(-c4cccc(C(F)(F)F)c4)no3)CC2)c1 | 17.8%
64 | Cc1ccc(OS(=O)Nc2cccc3nccnc23)cc1 (stereo not drawn) | 54.6% (active)
65 | O=C(Nc1nnc(CCOCCOCCc2nnc(NC(=O)c3ccco3)s2)s1)c1ccco1 | -13%
66 | CCc1cccc(C)c1NC(=O)COC(=O)CC1CCCC1 | 2.51%
67 | Cc1cc(C)cc(OCC(=O)NCc2cc(C)nc3ccccc23)c1 | 20.5%
68 | CCOC(=O)NC(=O)/C(C#N)=C\c1ccccc1 | 2.89%
69 | CCOC(=O)C1CCN(C(=O)COc2cccc3ccccc23)CC1 | 6.37%
70 | N#CC(C(N)=O)=C1CCC2(CC1)OCCCCO2 | 17.1%
71 | NS(=O)(=O)c1ccc(CCNC(=O)Nc2ccc(Cl)cc2)cc1 | 8.7%
72 | Cc1cc(Br)ccc1SCC(=O)OCC(=O)NCc1ccc2c(c1)OCO2 | 28%

Row | Structure (SMILES) | inhibition
73 | Cc1cccc(OCC(=O)NCCNC(=O)c2cccnc2)c1 | -27.3%
74 | Nc1ccccc1SC(C[N+](=O)[O-])c1ccccc1 (stereo not drawn) | 48.9% (active)
75 | COc1ccc(-n2c(=S)[nH]c3sc4c(c3c2=O)CCc2ccccc2-4)cc1 | 6.58%
76 | O=C(CC1N=C2c3ccccc3N=C(SCc3ccccc3Cl)N2C1=O)NCc1ccco1 (stereo not drawn) | 24.8%
77 | O=C(COC(=O)CCc1ccc(S(=O)(=O)N2CCOCC2)cc1)Nc1cccc(Cl)c1 | 5.19%
78 | CCC1=[N+]([O-])C(C)(/C(C)=N\O)N(O)C1(C)C (stereo not drawn) | 9.85%
79 | CSc1nnc(NC(=O)c2nc(S(=O)(=O)Cc3ccc(C)cc3)ncc2Cl)s1 | 41% (active)
80 | COc1cccc(-c2cc3nc4c(c(N5CCC6(CC5)OCCO6)n3n2)CCCC4)c1 | 41.5% (active)
81 | Cc1ccc(NC(=O)CCOc2ccccc2)cc1S(=O)(=O)Nc1ccccc1Cl | 43.7% (active)
82 | CC(C)CC(=O)NC(=S)Nc1cc(C(=O)O)ccc1Cl | -9%
83 | C(=N\N1CCN(c2ccccn2)CC1)/C1=C(N2CCOCC2)C(=C/c2ccccc2)/CC1 | 34.3%
84 | C/C(=N\N1CCN(Cc2ccc(C)cc2)CC1)c1ccco1 | -7.59%
85 | Nc1nonc1-n1nnc(C(=O)N/N=C/c2c[nH]c3ccccc23)c1-c1ccccc1 | 11.6%
86 | Cc1cc(C)n2nc(CNS(=O)(=O)c3c(F)c(F)c(F)c(F)c3F)nc2n1 | 3.29%
87 | CCN(CC)C(=O)Oc1ccc(OC(=O)N(CC)CC)cc1 | 32.3%
88 | CSc1ccc(S(=O)(=O)NCc2ccc(Cl)cc2)cc1 | 44.8% (active)
89 | CCN1CCN(c2nc(Nc3cccc(F)c3)nc(N)c2[N+](=O)[O-])CC1 | 9.58%
90 | CCc1ccccc1N1CN(Cc2ccco2)CNC1=S | 17.4%
91 | Cc1ccc2c(c1)nnc1nnc(SCC(=O)O)n12 | -10.5%
92 | C/C=C(/C)C(=O)O[C@@H]1c2cc3c(c4c2[C@@]2(CO4)C(=O)C(OC)=C(OC)C=C2C[C@@H](C)[C@H]1C)OCO3 | 13.3%
93 | COc1ccc(C(=O)OCC(=O)NCC2CCCO2)cc1[N+](=O)[O-] (stereo not drawn) | -1.22%
